Assay outcomes (PubChem BioAssay)
HT1080NT lethal – qHTS for induction of synthetic lethality in tumor cells producing 2HG: qHTS for the HT-1080-NT fibrosarcoma cell line. HT-1080-NT fibrosarcoma viability, CellTiter-Glo ATP luminescence, 48 h. Potency, µM (doses to about 46.1 µM), for the others: at the top dose activity, negative = less viability, most hits filed as cytotoxic. 360,000 compounds, 1.6% hits;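 note: NT is the 2HG producing partner of a matched IDH1 knockdown line; potency is the fitted concentration of half-maximal effect; 0% = DMSO-treated cells and -100% = media-only wells without cells; nearly all actives have a fitted effect of over 55% in size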
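A 48-hour cytotoxicity screen used HT-1080-NT cells plated 2 hours before compound delivery. ATP-based CellTiter-Glo luminescence measured viability, normalized to DMSO and no-cell controls.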
HT1080 IDH1KD tx – qHTS for induction of synthetic lethality in tumor cells producing 2HG: qHTS for the HT-1080-IDH1KD cell line. 360,000 compounds, 2% hits. AID 686971, 2013. HT-1080 IDH1 knockdown viability, ATP luminescence, 48 h. Potency, µM (series often up to 46.1 µM), without a hit: at the top dose activity, negative = toxicity, hits mostly cytotoxic;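 note: potency is the fitted concentration of half-maximal effect; 0% = DMSO wells and -100% = cell-free medium wells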
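IDH1KD HT-1080 cells, 750/well, RPMI + 5% FBS; compound pinned after 2 h settling; 48 h, 37 °C; CellTiter-Glo luminescence; % activity normalised to DMSO and no-cell wells; curves fitted, classed by r2 and efficacy.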
DT40 TDP1 CPT – qHTS for Inhibitors of human tyrosyl-DNA phosphodiesterase 1 (TDP1): qHTS in cells in presence of CPT. chicken DT40 Tdp1-/-;hTDP1 cells + 20 nM CPT, ATP luminescence, 48 h. Potency, µM (series often up to 46.2 µM), without a hit: top-dose activity change, negative = growth inhibition, hits mostly inhibitors. 420,000 compounds, 12% hits; note: potency is the fitted concentration of half-maximal effect; nearly all actives have a fitted effect of over 55% in size
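Chicken DT40 Tdp1-/- cells stably complemented with human TDP1 were seeded at 400 cells/well in medium containing 20 nM camptothecin, exposed to pin-transferred compounds, and grown at 37 °C for at least 48 hr. Viability was read as ATP luminescence.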
DT40 TDP1 no CPT – qHTS for Inhibitors of human tyrosyl-DNA phosphodiesterase 1 (TDP1): qHTS in cells in absence of CPT | Potency, µM (doses to about 46.2 µM), without a hit: at the top dose activity change, negative = growth inhibition, hits mostly inhibitors | 420,000 compounds, 15% hits | DT40 Tdp1-/- hTDP1 cells, no CPT, ATP luminescence, 48 h | AID 686978, 2013; note: potency is the fitted concentration of half-maximal effect; nearly all actives have a fitted effect of over 55% in size
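Cells were dispensed at 400 per well, compounds added by pin tool, plates incubated ≥48 hr at 37 °C, then CellTiter-Glo added for 30 min at room temperature before luminescence reading. Line: DT40 Tdp1-/- complemented with hTDP1; camptothecin omitted.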
IL-1B inflam inh – qHTS for Inhibitors of Inflammasome Signaling: IL-1-beta AlphaLISA Primary Screen; THP-1 LPS/ATP IL-1B secretion, AlphaLISA, 16 h; active compounds read low; activity change, % at 57.5 µM; 360,000 compounds, 4.7% hits; AID 743279, 2014; in the data active = activity change below about -50%; inconclusive = mostly about -30% to -49%
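Secreted IL-1B measured by AlphaLISA bead assay after 16 h compound exposure of THP-1 cells; compounds (final up to 57.5 uM) added 1 h before LPS (250 ng/mL) and ATP (1.25 mM) stimulation; lower signal means less secretion.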
Active calls of the source: *. The list is not random: actives were taken first. Their share in the collection is about 19%. Unless noted, calls come from the whole dose curve; as a rule, active = well fitted curve in the direction sought with a large enough effect; inconclusive = small, poorly fitted or top-dose-only effect, or another doubt; inactive = no such curve, though single readings can be large; an effect the other way counts as inactive or inconclusive. Unless noted, % is set by controls: 0 for no effect and ±100 for the full control effect.

How did C[C@@H]1CN([C@H](C)CO)S(=O)(=O)c2ccc(C#Cc3ccccc3)cc2O[C@@H]1CN(C)C(=O)CN(C)C do in these assays?
HT1080NT lethal: -11.9%; HT1080 IDH1KD tx: -12.7%; DT40 TDP1 CPT: 16.4µM*; DT40 TDP1 no CPT: 25.9µM*; IL-1B inflam inh: -29.3

What do the screens show for `CCn1c(CNC(=O)C23CC4CC(CC(C4)C2)C3)nnc1SC`?
HT1080NT lethal: 14.7%; HT1080 IDH1KD tx: -0.3%; DT40 TDP1 CPT: 5.9%; DT40 TDP1 no CPT: 1.1%; IL-1B inflam inh: 10.2

Results for CC(C)[C@H]1COCCS(=O)(=O)N1Cc1ccccc1-c1cccc2c1oc1ccccc12 ?
HT1080NT lethal: -1.4%; HT1080 IDH1KD tx: -1.5%; DT40 TDP1 CPT: inconclusive; DT40 TDP1 no CPT: 18.4µM*; IL-1B inflam inh: 21.6

How did NC(=O)c1cccc(-c2coc3c(C(=O)NCc4cccnc4)cccc23)c1 do in these assays?
HT1080NT lethal: -18.4%; HT1080 IDH1KD tx: inconclusive; DT40 TDP1 CPT: 20.6µM*; DT40 TDP1 no CPT: 23.1µM*; IL-1B inflam inh: 65.8

What do the screens show for `Cc1ccc(-c2onc3ccc(C(=O)/C=C/N(C)C)cc23)cc1`?
HT1080NT lethal: -13.1%; HT1080 IDH1KD tx: inconclusive; DT40 TDP1 CPT: inconclusive; DT40 TDP1 no CPT: inconclusive; IL-1B inflam inh: -25.4
